# Screening data (PubChem)
# Compounds with a hit are over-represented: about 14% of the library has one in this group of screens.
# HCV inhibitor = qHTS Assay for Inhibitors of Hepatitis C Virus (HCV); Huh7.5.1 HCVcc-Cre infection, luciferase reporter, 44 h; Potency, µM (highest dose often 41.8 µM), for inactives: top-dose activity change, negative = inhibition, usual class: inhibitors; actives 3.4% (n = 340,000); AID 651820, 2012; note: potency is the fitted concentration of half-maximal effect
#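 Cells (1,000/well) were plated 4 h before compound, then infected with HCVcc-Cre virus (~0.5 moi). After 44 h further culture, infection was read as luciferase luminescence following a 15 min substrate incubation at room temperature.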
# HCMV inh = qHTS Assay for inhibitors of the human cytomegalovirus (HCMV); HFF cells, HCMV-luciferase reporter, 72 h; active compounds read low; activity change, negative = inhibition, % at 57.5 µM; actives 4.5% (n = 410,000); AID 1259415, 2018; in the data active = activity change below about -60%; inconclusive = no clear call, values can overlap the other calls; inactive = above about -39%
#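 Human foreskin fibroblasts infected with luciferase-reporter HCMV at MOI 1 PFU/cell, compounds at two doses. Luciferase measured 72 h post infection; normalized to buffer-only basal and Salinomycin (10uM) controls.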
# Pf growth 96h = Primary qHTS for delayed death inhibitors of the malarial parasite plastid, 96 hour incubation | Potency, µM (titrated, usually from 28.7 µM), for the others: at the top dose activity change, negative = inhibition, most hits filed as inhibitors | actives 6.9% (n = 320,000) | AID 504834, 2011 | P. falciparum luciferase reporter growth, 96 h; note: potency is the fitted concentration of half-maximal effect
#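 Readout is luminescence from an integrated firefly luciferase in P. falciparum. Red cells, 2% hematocrit and 0.05% parasitemia final, were cultured with compound through two parasite generations (96 hours) at 37 C, 5% CO2.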
# Lassa entry inh = qHTS for Inhibitors of binding or entry into cells for Lassa Virus; Lassa virus pseudotype entry inhibition, cell reporter; Potency, µM (titrated, usually from 37.9 µM), for inactives: top-dose activity change, negative = inhibition, hits mostly inhibitors; actives 1.2% (n = 300,000); calls by dose curve; tested in HEK293 cells; note: potency is the fitted concentration of half-maximal effect; nearly all actives have a fitted effect of over 50% in size
# MARV entry inh = qHTS for inhibitors of binding or entry into cells for Marburg Virus | Marburg virus pseudotyped entry inhibition, cell reporter | Potency, µM (titrated, usually from 37.8 µM), inactives show at the top dose activity change, negative = inhibition, actives largely listed as inhibitors | actives 1.8% (n = 300,000) | AID 540276, 2011; calls by dose curve; tested in HEK293 cells; note: potency is the fitted concentration of half-maximal effect
# Pf growth 48h = Primary qHTS for delayed death inhibitors of the malarial parasite plastid, 48 hour incubation. AID 504832, 2011. actives 5.9% (n = 310,000). P. falciparum luciferase growth in erythrocytes, 48 h. Potency, µM (titrated, usually from 28.7 µM), without a hit: at the top dose activity change, negative = inhibition, usual class: inhibitors; note: potency is the fitted concentration of half-maximal effect
#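 Luciferase-expressing parasites in RBCs, 2% Hct / 0.1% parasitemia final; RPMI 1640 + 0.5% Albumax; 37 C, 5% CO2, one generation; luminescence read-out, lower signal = inhibition.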
# Active calls of the source: *; ? = inconclusive; . = no result given; [ ] = another dose, or the depositor's remark. Unless noted, calls come from the whole dose curve; as a rule, active = well fitted inhibition curve with a large enough effect; inconclusive = small, poorly fitted or top-dose-only effect, or another doubt; inactive = no such curve, though single readings can be large or run the other way. % is set by controls: 0 for no effect and ±100 for the full control effect.
SMILES,HCV inhibitor,HCMV inh,Pf growth 96h,Lassa entry inh,MARV entry inh,Pf growth 48h
COc1ccc(CN2CCc3c(c(=O)n4ncc(C(=O)N5CCN(c6ccccc6OC)CC5)c4n3C)C2)cc1,.,-84.3*,.,?,.,.
O=C1CSc2ccc(C(=O)Nc3cccc(S(=O)(=O)Nc4ccc(Br)cc4)c3)cc2N1,10µM*,-90.9*,-18.4%,.,.,-5.7%
O=c1cc(N2CCCCC2)c(-c2ccccc2)nn1Cc1cccc(Cl)c1,4.1%,20.0,?,-30.0%,-19.9%,?
COC(=O)C1=C(c2ccc(OCc3ccccc3)cc2)C[C@@H]2CC[C@H]1N2C(=O)NCc1ccc(N(C)C)cc1,25.9%,-11.8,9.28µM*,.,.,?
CC(=O)Nc1ccc(SC(C)C(=O)NC2CCCC2)cc1 (configuration not stated),0.3%,4.3,4.0%,12.6%,-1.4%[46.1 µM],12.9%
CCOc1ccccc1C(=O)Nc1c(NC)c2ccccc2oc1=O,.,21.3,.,?,-16.5%[46.1 µM],.
CC(C)C(=O)c1cn(CC(=O)NCc2ccc3c(c2)OCO3)c2ccccc12,-18.5%,79.9,-18.3%,3.0%,9.2%,11.7µM*
CC1(c2ccccc2)O[C@@H]2C[C@H]3[C@@H]4CCC5=CC(=O)C=C[C@]5(C)[C@@]4(F)[C@@H](O)C[C@]3(C)[C@]2(C(=O)CO)O1 (some centres not stated),-8.3%,-1.7,1.85µM*,?,10µM*,0.828µM*
CC1=C(C#N)C(=O)NC1(C)O (configuration not stated),.,19.1,.,.,.,.
CCN1C(=O)[C@@H]2[C@@H](c3ccc(-c4ccc(Cl)c(Cl)c4)cc3)N3CCCC[C@@]3(C(=O)OC)[C@@H]2C1=O,13.6%,2.2,?,.,.,0.4%
COc1ccc(-c2cn(-c3ccccc3)c(=S)[nH]2)cc1OC,10µM*,-22.0,-12.9%,.,.,19.9%[0.00184 µM]
O=[N+]([O-])c1ccc2nc(-[n+]3c(-c4ccccc4)cc(-c4ccccc4)cc3-c3ccccc3)[nH]c2c1,?,.,?,23.1µM*,?,?
CCOC(=O)c1c(CSc2ccccc2)oc2cc(Br)c(O)c(CN(C)C)c12,?,0.0,?,3.2%[46.1 µM],?,2.62µM*
CC(=O)Nc1c(Cl)n(C(C)=O)c2ccccc12,-2.1%,0.2,?,8.7%,?,0.6%
O=C(NCCSc1ccc(Br)cc1)c1ccc2nc[nH]c2c1,-5.8%,25.3,-11.8%,7.8%,0.1%,13.5%
CCCCCc1c2c(cc(O)c1C(=O)O)OC(=O)c1cc(C(=O)CCCC)c(OC)cc1O2,0.501µM*,6.4,.,.,.,.
CC(C)Cn1c(N)c(C(=O)COC(=O)c2ccccc2Cl)c(=O)n(C)c1=O,?,-17.1,?,.,.,-14.8%
Cn1c(=O)c2c(nc(SCCN3CCCCC3)n2Cc2ccc(Cl)cc2)n(C)c1=O,35.5µM*,-95.1*,.,?,?,?
Cc1ccc(C(=O)CC2(O)C(=O)N(CCc3ccccc3)c3ccc(Cl)cc32)cc1 (configuration not stated),.,-103.8*,.,?,-16.2%[46.1 µM],.
CCOc1ccc(CCNc2ccc3nnc(-c4ccccc4)n3n2)cc1OCC,?,105.3,4.65µM*,-1.8%,26.7%,?
COc1ccc(CCNC(=O)Cn2nc(C(=O)O)c3ccccc3c2=O)cc1OC,6.6%,-25.8,23.6%,15.4%,2.2%,27.8%
CC(C)OC(=O)[C@H](C)NC(=O)N1CCc2nc(COc3ccccc3)c3c(c2C1)CO[C@@H](C)C3,.,.,.,.,-36.2%[14.2 µM],.
COc1ccc(NC(=O)C(c2ccc(C(F)(F)F)cc2)n2c(=O)c(-c3cc4ccccc4[nH]3)nc3ccccc32)cc1 (configuration not stated),.,80.3,.,.,.,.
C=CCNC(=S)Nc1ccc(C)c(S(=O)(=O)N2CCCCC2)c1,1.8%,21.4,38.8%,-26.7%,-13.9%,6.2%
COc1cccc(S(=O)(=O)Nc2ccc3c(c2)[C@@H]2C[C@@H](CC(=O)NCc4ccc(Cl)cc4)O[C@@H](CO)[C@@H]2O3)c1,.,-77.7*,.,.,.,.
SMILES,HCV inhibitor,HCMV inh,Pf growth 96h,Lassa entry inh,MARV entry inh,Pf growth 48h
COc1ccccc1CNC(=O)C1CCCN(S(=O)(=O)c2ccc3c(c2)oc(=O)n3C)C1 (configuration not stated),.,-7.7,.,3.1%[46.1 µM],-6.2%[46.1 µM],.
CSc1ccc(Cn2c(C)c(C(=O)NCc3cccc(C)c3)sc2=O)cc1,.,-66.9*,.,.,.,.
CC(C)N(CCc1ccncc1)C(=S)Nc1cccc(Cl)c1,-2.5%,-26.8,27.8%,?,?,16.5%
Cc1[nH]c2ccc(C(=O)N3CCN(c4ccccc4F)CC3)cc2c1C,.,0.0,.,?,.,.
CCOC(=O)c1oc2c(CN3CCN(C)CC3)c(O)ccc2c(=O)c1-c1ccccc1OC,0.5%,-13.0,9.28µM*,-12.7%,-1.6%,-3.4%
CCc1ccc(-n2nc(CO)c(C(=O)NCc3cccnc3)n2)cc1,.,1.6,.,2.5%[46.1 µM],?,.
CN(Cc1ccccc1)[C@@H]1CC[C@@]23CCCN2C(=O)CCC[C@H]3[C@H]1Cc1ccccc1,.,30.1,.,.,.,.
COc1ccccc1CNC(=O)c1cccc(S(=O)(=O)N2CCN(C)CC2)c1,17.3%,-5.0,-0.8%,-15.9%,-1.0%[46.1 µM],-3.0%
Cc1cc(NC(=O)c2cc(S(=O)(=O)N3CCCCC3)ccc2C)no1,7.1%,-32.7,.,.,.,.
COC(=O)/C=C1\S/C(=N/N=C/c2ccc(Cl)cc2)NC1=O,31.4%,2.7,7.8%,-22.9%,0.5%[46.1 µM],14.7µM*
COc1ccc(CN(C)C(=O)c2cc(S(=O)(=O)N3CCCCCC3)ccc2OC)cc1OC,-16.8%,17.9,?,?,-1.6%,?
CCN(C(=O)CCN1C(=O)/C(=C/c2ccccc2)SC1=S)C1CCS(=O)(=O)C1 (configuration not stated),?,-112.6*,7.38µM*,?,?,13.1µM*
CCc1ccccc1OC[C@@H](O)CN[C@H]1CCCc2ccccc21,?,?,1.65µM*,.,.,1.85µM*
COc1ccc(NC(=O)CSc2nc3c(sc4ccccc43)c(=O)n2CCCN2CCCC2)cc1,2.51µM*,.,?,.,.,13.1µM*
CCOCCn1ccc2c(OCC(=O)Nc3cc(C(F)(F)F)ccc3Cl)cccc2c1=O,.,5.6,.,7.3%[46.1 µM],.,.
COc1ccc(C2=NN3C(=O)c4c(ccc(OC)c4OC)C3C2)cc1 (configuration not stated),-17.8%,1.7,-15.8%,2.8%,6.8%,2.62µM*
O=C(Nc1ccccc1OC(F)F)c1ccc(N2CCCC2=O)cc1,.,14.2,.,.,.,.
O=C(NCCc1ccccc1)C1CC(=O)N(C2CCCCC2)C1 (configuration not stated),10.5%,26.1,5.86µM*,.,.,11.3%
